High-throughput results deposited in PubChem by National Center for Advancing Translational Sciences (NCATS).
ALDH1A1 block: qHTS Assay for Inhibitors of Aldehyde Dehydrogenase 1 (ALDH1A1); Potency, µM (top dose mostly 75.3 µM), actives largely listed as inhibitors; AID 1030, 2008; Purified ALDH1A1, NADH fluorescence, propionaldehyde substrate; 220,000 tested, 7.3% active
HPGD inh: qHTS Assay for Inhibitors of HPGD (15-Hydroxyprostaglandin Dehydrogenase) | AID 894, 2007 | purified HPGD, NADH fluorescence kinetic, PGE2 substrate | 15-hydroxyprostaglandin dehydrogenase [NAD(+)] (Homo sapiens), P15428 | 150,000 tested, 4.3% active | Potency, µM, most hits filed as inhibitors
Target sequence (P15428 whole entry, looked up): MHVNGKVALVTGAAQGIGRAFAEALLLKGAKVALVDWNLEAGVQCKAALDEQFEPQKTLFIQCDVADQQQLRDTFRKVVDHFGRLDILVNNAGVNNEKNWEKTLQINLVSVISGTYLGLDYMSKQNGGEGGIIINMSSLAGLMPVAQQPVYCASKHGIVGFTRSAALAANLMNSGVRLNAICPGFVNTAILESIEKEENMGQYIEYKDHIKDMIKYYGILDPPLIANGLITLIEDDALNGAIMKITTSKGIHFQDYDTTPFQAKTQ
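NADH formation kinetics: reaction with 30 uM PGE2 and 1 mM NAD+ (final), 20 nM enzyme, Tris-HCl pH 8 with Tween 20, after 15 min compound preincubation at room temperature. Fluorescence change, last versus first of five reads.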
PNC assembly inh: High Content Assay for Compounds that inhibit the Assembly of the Perinucleolar Compartment; AID 2417, 2010; PC3M PTB-GFP, PNC prevalence imaging, 16 h; hits give low values; activity change (PNC), negative = inhibition, % at 10 µM; 140,000 tested, 3.1% active;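 active means readout at or below -70, meaning at least 70% loss of cells showing the perinucleolar compartment, a nuclear body marking cancer cells; inconclusive means readout between -30 and a set limit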
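PC3M cells stably expressing PTB-GFP, 750–1000 cells/well, treated 16 h at 37 °C with compound (23 nl of library stock), in duplicate. After paraformaldehyde fixation and Hoechst stain, imaged at 20x; PNC prevalence scored by image analysis.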
A number is an active result; [ ] = another dose, or the depositor's remark. Compounds with a hit are over-represented: about 11% of the library has one in this group of screens. Unless noted, the call rests on the fitted dose curve; in most records, active means well fitted inhibition curve with a large enough effect (not every such curve was filed as active); inconclusive means small, poorly fitted or top-dose-only effect, or another doubt; inactive means no such curve, though single readings can be large or run the other way.

What do the screens show for `COC(=O)c1cc(C(=O)OC)cc(N2C(=O)CC(NNC(=O)c3ccc(C)cc3)C2=O)c1` (stereo unspecified)?
ALDH1A1 block: inactive; HPGD inh: 14µM; PNC assembly inh: inactive

Results for O=C(N/N=C/c1coc2ccccc2c1=O)c1ccccc1 ?
ALDH1A1 block: 4µM

How did CCCCOC1(c2ccccc2)NC(=S)NN=C1c1ccccc1 (stereo unspecified) do in these assays?
ALDH1A1 block: 0.56µM; HPGD inh: inactive; PNC assembly inh: inactive

How did CC(c1cccs1)N(C)Cc1nc(CCc2ccccc2)no1 (stereo unspecified) do in these assays?
ALDH1A1 block: inactive

How did CO[C@H]1COC(=O)C/C=C\[C@H](C)[C@@H](NS(=O)(=O)c2ccc(C)cc2)COC(=O)C/C=C\[C@@H]1C do in these assays?
ALDH1A1 block: inactive[13.5 µM]

Results for CCN(CC)S(=O)(=O)c1ccc(/C=C/C(=O)Nc2ccc(F)cc2F)cc1 ?
ALDH1A1 block: 20µM; PNC assembly inh: inactive

How did O=C(Cc1ccccc1)NNC1=NS(=O)(=O)c2ccccc21 do in these assays?
ALDH1A1 block: inactive

What do the screens show for `CCC(=O)c1ccc(OCC(=O)NCC2(N3CCCCC3)CCCCC2)cc1`?
ALDH1A1 block: inactive

What do the screens show for `O=C(Nc1ccc(Cl)cc1)ON=C1CCCC1`?
ALDH1A1 block: inconclusive; HPGD inh: inactive; PNC assembly inh: inactive

What do the screens show for `Cc1[nH]nc2c1C(c1ccoc1)C(C#N)=C(N)O2` (stereo unspecified)?
ALDH1A1 block: inactive; HPGD inh: inactive; PNC assembly inh: inactive

What do the screens show for `Cc1cc(C)cc(C(=O)NC(=S)Nc2ccc(Cc3ccncc3)cc2)c1`?
ALDH1A1 block: inconclusive; HPGD inh: inactive; PNC assembly inh: inactive

How did CN(C)CC(C(=O)c1ccccc1)c1ccccc1 (stereo unspecified) do in these assays?
ALDH1A1 block: inactive; HPGD inh: inactive; PNC assembly inh: inconclusive

Results for Cc1onc(-c2ccccc2Cl)c1C(=O)Nc1nnc(-c2cccc([N+](=O)[O-])c2)s1 ?
ALDH1A1 block: inconclusive; HPGD inh: inactive; PNC assembly inh: -108

Results for Cc1ccccc1OCC(=O)N/N=C/c1cn(Cc2ccccc2)c2ccccc12 ?
ALDH1A1 block: inconclusive; HPGD inh: inconclusive; PNC assembly inh: inactive

How did CCOC(=O)c1[nH]c(C)c(C(=O)Nc2cc(OC)ccc2OC)c1C do in these assays?
ALDH1A1 block: inactive; HPGD inh: inactive; PNC assembly inh: -107

Results for CCn1c(CNC(=O)Cc2ccc(OC)cc2)nnc1SCC(=O)Nc1nccs1 ?
ALDH1A1 block: inactive; HPGD inh: inactive; PNC assembly inh: inactive

Results for COc1ccc(-n2cc(-c3ccccc3)[n+]3c2CCCCC3)cc1 ?
ALDH1A1 block: inactive

What do the screens show for `CC(C)(C)N1C(=O)[C@H]2[C@H]3[C@H](O)[C@H](O)C/C(=N/OCc4ccccc4)[C@@H]3CC[C@@H]2C1=O`?
ALDH1A1 block: inactive[13.5 µM]

How did COC(=O)c1cccc(NC(=S)NCc2ccc(F)cc2)c1 do in these assays?
ALDH1A1 block: inactive

What do the screens show for `O=C(CCCCn1c(=O)[nH]c2ccsc2c1=O)NCC1CCCO1` (stereo unspecified)?
ALDH1A1 block: inactive; HPGD inh: 25µM; PNC assembly inh: inactive

Results for CC(Oc1ccc(Cl)cc1Cl)C(=O)NC(=S)N1CCc2ccccc21 (stereo unspecified) ?
ALDH1A1 block: 17.8µM; HPGD inh: inactive; PNC assembly inh: inactive

How did Cc1onc(-c2ccccc2)c1C(=O)NCC1COc2ccccc2O1 (stereo unspecified) do in these assays?
ALDH1A1 block: inactive; HPGD inh: inactive; PNC assembly inh: inactive

How did COc1ccccc1CNC(=O)COC(=O)[C@H](Cc1c[nH]c2ccccc12)NC(=O)c1cccs1 do in these assays?
ALDH1A1 block: inactive; HPGD inh: inactive; PNC assembly inh: inactive

What do the screens show for `CCNC(=O)c1oc2c(c1C)C(=O)CC(C)(C)C2`?
ALDH1A1 block: inactive; HPGD inh: inactive; PNC assembly inh: inactive

How did Cc1cccc(C)c1-n1c(C)cc(/C=N\Nc2ccc([N+](=O)[O-])cn2)c1C do in these assays?
ALDH1A1 block: 10µM; HPGD inh: inactive; PNC assembly inh: inactive

How did COc1ccccc1C1=NOC(Cn2c(=O)c3c(ncn3C)n(C)c2=O)C1 (stereo unspecified) do in these assays?
ALDH1A1 block: inactive; HPGD inh: inactive; PNC assembly inh: inconclusive

Results for CCOC(=O)COc1ccc(S(=O)(=O)c2ccc(OCC(=O)OCC)cc2)cc1 ?
ALDH1A1 block: inactive; HPGD inh: inactive; PNC assembly inh: inactive

What do the screens show for `CC(=O)Cn1ncc(Br)c(Br)c1=O`?
ALDH1A1 block: 3.5µM

Results for CCc1ccc(NC(=O)CSc2nnc(Cc3cccn3C)n2-c2ccc(OC)cc2)cc1 ?
ALDH1A1 block: inconclusive; HPGD inh: inactive; PNC assembly inh: inactive
